This note sets out measurements from PubChem BioAssay (NCATS).

Structures are written as SMILES. Inconclusive results are not listed. Activity calls are given as the source filed them. Calls come from the whole dose curve; as a rule, active = well fitted curve in the direction sought with a large enough effect; inconclusive = small, poorly fitted or top-dose-only effect, or another doubt; inactive = no such curve, though single readings can be large; an effect the other way counts as inactive or inconclusive.

Assay [1] is described as follows: Quantitative High-Throughput drug screen in 47 multiple myeloma cell lines against the NCATS MIPE library collection: Delta47_JCRB cell viability assay (AID 1918925; note: nearly all actives have a fitted effect of over 45% in size; note: potency is the fitted concentration of half-maximal effect). The procedure, abridged: (§1)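 CellTiter-Glo luminescence (ATP) after 48 h compound exposure, 37C/5% CO2; 500 cells/well; MIPE 4.0 approved/investigational drugs pinned in; DMSO = 100%, media only = 0% viability.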

Assay [2] can be described thus: Quantitative High-Throughput drug screen in 47 multiple myeloma cell lines against the NCATS MIPE library collection: EJM_DSMZ cell viability assay (AID 1918926; note: nearly all actives have a fitted effect of over 30% in size; note: potency is the fitted concentration of half-maximal effect). The procedure, abridged: as §1
Assay [3] is described as follows: Quantitative High-Throughput drug screen in 47 multiple myeloma cell lines against the NCATS MIPE library collection: AMO1_DSMZ cell viability assay (AID 1918927; note: nearly all actives have a fitted effect of over 30% in size; note: potency is the fitted concentration of half-maximal effect). The essentials:
as §1

Assay [4] can be described thus: Quantitative High-Throughput drug screen in 47 multiple myeloma cell lines against the NCATS MIPE library collection: ARD_JJKsccE7 cell viability assay (AID 1918929; note: potency is the fitted concentration of half-maximal effect). The procedure, abridged:
as §1

The nature of assay [5]: Quantitative High-Throughput drug screen in 47 multiple myeloma cell lines against the NCATS MIPE library collection: KMM1_JCRB cell viability assay (AID 1918960). Note: nearly all actives have a fitted effect of over 30% in size. Note: potency is the fitted concentration of half-maximal effect. The essentials: (§2)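 500 cells/well; MIPE 4.0 library pinned in; 48 h, 37 °C, 5% CO2; CellTiter-Glo ATP luminescence. Controls: DMSO = 100% viability, medium only = 0%.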
A short description of assay [6]: Quantitative High-Throughput drug screen in 47 multiple myeloma cell lines against the NCATS MIPE library collection: JIM3_ECACC cell viability assay (AID 1918963; note: nearly all actives have a fitted effect of over 35% in size; note: potency is the fitted concentration of half-maximal effect). The procedure, abridged: (§3)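 Myeloma cells (500 per well) were exposed to MIPE 4.0 compounds by pin transfer and incubated 48 hours at 37C, 5% CO2. Viability was read as ATP by CellTiter-Glo luminescence, normalised to DMSO (100%) and media-only (0%) wells.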

Assay [7] is described as follows: Quantitative High-Throughput drug screen in 47 multiple myeloma cell lines against the NCATS MIPE library collection: JIM1_ECACC cell viability assay (AID 1918964; note: potency is the fitted concentration of half-maximal effect). The essentials: as §1
Assay [8] in a line: Quantitative High-Throughput drug screen in 47 multiple myeloma cell lines against the NCATS MIPE library collection: INA6_PLB cell viability assay (AID 1918965; note: nearly all actives have a fitted effect of over 55% in size; note: potency is the fitted concentration of half-maximal effect). The essentials: (§4)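 CellTiter-Glo ATP luminescence gave viability after 48 h compound treatment at 37C of 500 multiple myeloma cells per well. Normalisation used DMSO-only wells as 100% and media-only wells as 0% viability; primary qHTS of approved and investigational drugs.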

The nature of assay [9]: Quantitative High-Throughput drug screen in 47 multiple myeloma cell lines against the NCATS MIPE library collection: Karpas25_ECACC cell viability assay (AID 1918968; note: nearly all actives have a fitted effect of over 35% in size; note: potency is the fitted concentration of half-maximal effect). The procedure, abridged: as §1
Assay [10] is described as follows: Quantitative High-Throughput drug screen in 47 multiple myeloma cell lines against the NCATS MIPE library collection: ARP1_JJKsccF8 cell viability assay (AID 1918928; note: nearly all actives have a fitted effect of over 40% in size; note: potency is the fitted concentration of half-maximal effect). The procedure, abridged:
as §2

Assay [11] in a line: Quantitative High-Throughput drug screen in 47 multiple myeloma cell lines against the NCATS MIPE library collection: KHM11_PLB cell viability assay (AID 1918962). Note: nearly all actives have a fitted effect of over 35% in size. The procedure, abridged: as §3
A short description of assay [12]: Quantitative High-Throughput drug screen in 47 multiple myeloma cell lines against the NCATS MIPE library collection: H1112_PLB cell viability assay (AID 1918967; note: nearly all actives have a fitted effect of over 30% in size; note: potency is the fitted concentration of half-maximal effect). The procedure, abridged: as §1
Assay [13] is described as follows: Quantitative High-Throughput drug screen in 47 multiple myeloma cell lines against the NCATS MIPE library collection: KMS27_JCRB cell viability assay (AID 1918970). Note: nearly all actives have a fitted effect of over 30% in size. Note: potency is the fitted concentration of half-maximal effect. The procedure, abridged:
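Each line is seeded at 500 cells per well and treated with library compounds for 48 hours under 37 °C, 5% CO2. CellTiter-Glo is then added for 5 min at room temperature before median relative luminescence is recorded.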

Assay [14] is described as follows: Quantitative High-Throughput drug screen in 47 multiple myeloma cell lines against the NCATS MIPE library collection: Karpas620_DSMZ cell viability assay (AID 1918959). Note: nearly all actives have a fitted effect of over 30% in size. Note: potency is the fitted concentration of half-maximal effect. The procedure, abridged:
as §3

Assay [15] is described as follows: Quantitative High-Throughput drug screen in 47 multiple myeloma cell lines against the NCATS MIPE library collection: JJN3_DSMZ cell viability assay (AID 1918966; note: potency is the fitted concentration of half-maximal effect; nearly all actives have a fitted effect of over 50% in size). The procedure, abridged: as §1
Assay [16] is described as follows: Quantitative High-Throughput drug screen in 47 multiple myeloma cell lines against the NCATS MIPE library collection: FR4_PLB cell viability assay (AID 1918924; note: nearly all actives have a fitted effect of over 35% in size; note: potency is the fitted concentration of half-maximal effect). The essentials: as §3
Assay [17] is described as follows: Quantitative High-Throughput drug screen in 47 multiple myeloma cell lines against the NCATS MIPE library collection: Karpas417_ECACC cell viability assay (AID 1918961). Note: potency is the fitted concentration of half-maximal effect. Conditions: Karpas417 myeloma viability, CellTiter-Glo ATP luminescence, 48 h; viability (% of DMSO): at 45.8 µM (top of the series). The procedure, abridged:
as §4

As for `COc1ccc(-c2cc(=O)c3c(O)cc(O)cc3o2)cc1O`, the Potency in assay [1] was 4.69 µM (active); in [2], 4.69 µM (active); in assay [3], 5.26 µM (active); in assay [4] it was 6.62 µM (active); in [5] it was 7.43 µM (active); in [6], 7.43 µM (active). Moreover, the Potency in assay [7] was 9.35 µM (active); in [8], 8.33 µM (active); in assay [9], 3.72 µM (active).

Regarding `CCC(CC)[C@H](NC(C)=O)[C@@H]1[C@H](O)[C@@H](C(=O)O)C[C@@H]1N=C(N)N`, the Potency entry in assay [1], in assay [2], in [10], in assay [4], in assay [11] and in assay [6] was “inactive” in each case. Besides, the Potency entry in assay [8], in assay [12], in [9] and in assay [13] was “inactive” each time.

With `O=C1NC(=O)C(=Cc2ccc3nccnc3c2)S1`, the Potency in assay [1] is 6.45 µM (active); in assay [10], 10.2 µM (active); in [14] it was 3.63 µM (active); in assay [5], 2.04 µM (active); in assay [6], 10.2 µM (active); in assay [15] it was 8.12 µM (active). Besides, the Potency in [12] was 6.45 µM (active); in [9] it was 5.75 µM (active); in [13] it was 2.29 µM (active). Besides, the Potency result in [3] was “inactive”.

On to `C=C1C(=O)OC(CCCCCCCC)C1C(=O)O` (stereo not drawn), for which the Potency in assay [1] is 14.8 µM (active); in assay [8], 18.7 µM (active); in assay [9] it was 26.4 µM (active). For the same molecule, the Potency result in [3], in [10], in [4], in [7] and in assay [13] was “inactive” in each case.

On to `CC[C@]1(O)C[C@@H]2CN(CCc3c([nH]c4ccccc34)[C@@](C(=O)OC)(c3cc4c(cc3OC)N(C=O)[C@@H]3C45CCN4CC=C[C@](CC)([C@H]45)[C@@H](OC(C)=O)[C@]3(O)C(=O)OC)C2)C1` (stereo partly drawn), for which the Potency in assay [16] and in assay [15] was 20.9 µM (active) in each case. Moreover, the Potency entry in [4], in assay [14], in assay [5], in assay [7] and in assay [13] was “inactive” in each case.

In the case of `CC=C(C)C(=O)O[C@H]1C(C)=C[C@]23C(=O)[C@@H](C=C(CO)[C@@H](O)[C@]12O)[C@H]1[C@@H](C[C@H]3C)C1(C)C`, the Potency in assay [1] is 5.26 µM (active); in [3] it was 18.7 µM (active); in assay [4] it was 11.8 µM (active); in assay [5], 11.8 µM (active); in assay [6] it was 18.7 µM (active); in assay [12], 0.526 µM (active). The Potency in [13] is 9.35 µM (active).

Turning to `O=C1NC(=O)C(=Cc2ccc3c(c2)OC(F)(F)O3)S1`, the Potency result in [16] and in [7] was “inactive” each time. Moreover, the Potency in assay [4] is 16.6 µM (active); in assay [8] it was 26.4 µM (active); in assay [12] it was 20.9 µM (active); in assay [9], 18.7 µM (active).

As for `Nc1ncnc2c1ncn2[C@@H]1O[C@H](CO)C[C@@H]1O`, the Potency entry in [1], in assay [2], in assay [3], in assay [10], in assay [4] and in assay [14] was “inactive” in each case. Moreover, the Potency entry in assay [5], in assay [17], in [6], in assay [12], in [9] and in assay [13] was “inactive” throughout.

Turning to `C=CCc1ccc(O)c(-c2ccc(O)c(CC=C)c2)c1`, the Potency is 18.7 µM (active) in assay [1]; 23.5 µM (active) in [2]; 23.5 µM (active) in assay [3]; 26.4 µM (active) in assay [14]; 20.9 µM (active) in assay [6]; 18.7 µM (active) in [8]. Besides, the Potency in [13] is 23.5 µM (active).

As to `CCC(=O)NC[C@H](Cc1ccc(OCCc2nc(-c3ccccc3)oc2C)cc1)NC(C)=CC(=O)c1ccc(C(F)(F)F)cc1`, the Potency result in [1], in assay [14], in assay [6], in assay [12] and in assay [9] was “inactive” in each case. Also, the Potency in [2] is 26.4 µM (active); in assay [10], 23.5 µM (active); in [4] it was 1.48 µM (active).

Consider `CNC(=O)c1ccccc1Sc1ccc2c(C=Cc3ccccn3)n[nH]c2c1`, for which the Potency in [1] was 3.72 µM (active); in assay [2] it was 23.5 µM (active); in [3] it was 2.64 µM (active); in assay [5], 3.32 µM (active); in assay [8], 18.7 µM (active); in assay [12], 0.296 µM (active). For the same molecule, the Potency in assay [9] is 16.6 µM (active).

For the molecule `Nc1ncnc2c1nc(Cl)n2[C@@H]1O[C@H](CO)[C@@H](O)[C@@H]1O`, the Potency in assay [1] was 23.5 µM (active); in assay [2], 18.7 µM (active); in assay [3], 2.35 µM (active); in assay [10], 13.2 µM (active); in [4] it was 14.8 µM (active); in [14], 14.8 µM (active). Moreover, the Potency in [7] was 16.6 µM (active); in [15], 16.6 µM (active); in assay [12] it was 18.7 µM (active); in assay [9] it was 7.43 µM (active); in assay [13], 20.9 µM (active).

In the case of `COc1ccc(-c2oc3c(CC=C(C)C)c(OC4O[C@H](CO)[C@@H](O)[C@H](O)[C@@H]4O)cc(O)c3c(=O)c2OC2O[C@@H](C)[C@H](O)[C@@H](O)[C@@H]2O)cc1` (stereo partly drawn), the Potency in assay [1] was 18.7 µM (active); in [3], 8.33 µM (active); in [10], 16.6 µM (active); in assay [4] it was 9.35 µM (active); in assay [14] it was 11.8 µM (active); in [17] it was 10.5 µM (active). In addition, the Potency in assay [6] is 20.9 µM (active); in assay [8] it was 33.2 µM (active); in assay [15] it was 18.7 µM (active); in [12], 23.5 µM (active); in assay [9], 20.9 µM (active); in [13] it was 11.8 µM (active).

For `COc1cccc(-c2cc(=O)c3ccccc3o2)c1N`, the Potency is 2.64 µM (active) in [1], 16.6 µM (active) in [3], 3.72 µM (active) in [6] and 1.66 µM (active) in assay [9]. The Potency entry in assay [2], in assay [4], in assay [14], in [5] and in assay [13] was “inactive” each time.
